Assay [1] is described as follows: small molecules captured by biotinylated probe aFSTL3 – biochemical, small-molecule microarray, fluorescence 635/667, stem cell growth factor project, primary screen (AID 1064).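 Note: measures binding of the biotinylated anti-FSTL3 antibody to printed compounds.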 The note with it: higher = more signal.
Assay [2] can be described thus: binders from COS7 lysate, DM2A8 probe, primary screen, torsin A project, cell lysate, small-molecule microarray, fluorescence 635/667 (AID 1065). As to conditions: higher = more signal, COS7 lysate expressing mutant human TOR1A.
The nature of assay [3]: small molecules captured by biotinylated probe aFGF2 – biochemical, small-molecule microarray, fluorescence 635/667, stem cell growth factor project, primary screen (AID 1067).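 Note: measures binding of biotinylated aFGF2 protein to printed compounds on slides; z-score merges feature fluorescence and signal-to-noise across triplicate slides.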 As to conditions: higher = more signal.
Assay [4] is described as follows: small molecules captured by biotinylated probe aFGF10 – biochemical, small-molecule microarray, fluorescence 635/667, stem cell growth factor project, primary screen (AID 1071).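 Note: score merges 667 nm spot intensity and signal to noise from triplicate slides.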 As to conditions: higher = more signal.
Assay [5] deals with Neurogenic locus notch homolog protein 2 (Homo sapiens) (UniProt Q04721). Description: small molecules binding Notch2 protein – biochemical, small-molecule microarray, 635 nm fluorescence, stem cell growth factors, primary screen (AID 1073). The note with it: higher = more signal.
Sequence of Neurogenic locus notch homolog protein 2 (Homo sapiens) (Q04721 whole entry, looked up, canonical isoform): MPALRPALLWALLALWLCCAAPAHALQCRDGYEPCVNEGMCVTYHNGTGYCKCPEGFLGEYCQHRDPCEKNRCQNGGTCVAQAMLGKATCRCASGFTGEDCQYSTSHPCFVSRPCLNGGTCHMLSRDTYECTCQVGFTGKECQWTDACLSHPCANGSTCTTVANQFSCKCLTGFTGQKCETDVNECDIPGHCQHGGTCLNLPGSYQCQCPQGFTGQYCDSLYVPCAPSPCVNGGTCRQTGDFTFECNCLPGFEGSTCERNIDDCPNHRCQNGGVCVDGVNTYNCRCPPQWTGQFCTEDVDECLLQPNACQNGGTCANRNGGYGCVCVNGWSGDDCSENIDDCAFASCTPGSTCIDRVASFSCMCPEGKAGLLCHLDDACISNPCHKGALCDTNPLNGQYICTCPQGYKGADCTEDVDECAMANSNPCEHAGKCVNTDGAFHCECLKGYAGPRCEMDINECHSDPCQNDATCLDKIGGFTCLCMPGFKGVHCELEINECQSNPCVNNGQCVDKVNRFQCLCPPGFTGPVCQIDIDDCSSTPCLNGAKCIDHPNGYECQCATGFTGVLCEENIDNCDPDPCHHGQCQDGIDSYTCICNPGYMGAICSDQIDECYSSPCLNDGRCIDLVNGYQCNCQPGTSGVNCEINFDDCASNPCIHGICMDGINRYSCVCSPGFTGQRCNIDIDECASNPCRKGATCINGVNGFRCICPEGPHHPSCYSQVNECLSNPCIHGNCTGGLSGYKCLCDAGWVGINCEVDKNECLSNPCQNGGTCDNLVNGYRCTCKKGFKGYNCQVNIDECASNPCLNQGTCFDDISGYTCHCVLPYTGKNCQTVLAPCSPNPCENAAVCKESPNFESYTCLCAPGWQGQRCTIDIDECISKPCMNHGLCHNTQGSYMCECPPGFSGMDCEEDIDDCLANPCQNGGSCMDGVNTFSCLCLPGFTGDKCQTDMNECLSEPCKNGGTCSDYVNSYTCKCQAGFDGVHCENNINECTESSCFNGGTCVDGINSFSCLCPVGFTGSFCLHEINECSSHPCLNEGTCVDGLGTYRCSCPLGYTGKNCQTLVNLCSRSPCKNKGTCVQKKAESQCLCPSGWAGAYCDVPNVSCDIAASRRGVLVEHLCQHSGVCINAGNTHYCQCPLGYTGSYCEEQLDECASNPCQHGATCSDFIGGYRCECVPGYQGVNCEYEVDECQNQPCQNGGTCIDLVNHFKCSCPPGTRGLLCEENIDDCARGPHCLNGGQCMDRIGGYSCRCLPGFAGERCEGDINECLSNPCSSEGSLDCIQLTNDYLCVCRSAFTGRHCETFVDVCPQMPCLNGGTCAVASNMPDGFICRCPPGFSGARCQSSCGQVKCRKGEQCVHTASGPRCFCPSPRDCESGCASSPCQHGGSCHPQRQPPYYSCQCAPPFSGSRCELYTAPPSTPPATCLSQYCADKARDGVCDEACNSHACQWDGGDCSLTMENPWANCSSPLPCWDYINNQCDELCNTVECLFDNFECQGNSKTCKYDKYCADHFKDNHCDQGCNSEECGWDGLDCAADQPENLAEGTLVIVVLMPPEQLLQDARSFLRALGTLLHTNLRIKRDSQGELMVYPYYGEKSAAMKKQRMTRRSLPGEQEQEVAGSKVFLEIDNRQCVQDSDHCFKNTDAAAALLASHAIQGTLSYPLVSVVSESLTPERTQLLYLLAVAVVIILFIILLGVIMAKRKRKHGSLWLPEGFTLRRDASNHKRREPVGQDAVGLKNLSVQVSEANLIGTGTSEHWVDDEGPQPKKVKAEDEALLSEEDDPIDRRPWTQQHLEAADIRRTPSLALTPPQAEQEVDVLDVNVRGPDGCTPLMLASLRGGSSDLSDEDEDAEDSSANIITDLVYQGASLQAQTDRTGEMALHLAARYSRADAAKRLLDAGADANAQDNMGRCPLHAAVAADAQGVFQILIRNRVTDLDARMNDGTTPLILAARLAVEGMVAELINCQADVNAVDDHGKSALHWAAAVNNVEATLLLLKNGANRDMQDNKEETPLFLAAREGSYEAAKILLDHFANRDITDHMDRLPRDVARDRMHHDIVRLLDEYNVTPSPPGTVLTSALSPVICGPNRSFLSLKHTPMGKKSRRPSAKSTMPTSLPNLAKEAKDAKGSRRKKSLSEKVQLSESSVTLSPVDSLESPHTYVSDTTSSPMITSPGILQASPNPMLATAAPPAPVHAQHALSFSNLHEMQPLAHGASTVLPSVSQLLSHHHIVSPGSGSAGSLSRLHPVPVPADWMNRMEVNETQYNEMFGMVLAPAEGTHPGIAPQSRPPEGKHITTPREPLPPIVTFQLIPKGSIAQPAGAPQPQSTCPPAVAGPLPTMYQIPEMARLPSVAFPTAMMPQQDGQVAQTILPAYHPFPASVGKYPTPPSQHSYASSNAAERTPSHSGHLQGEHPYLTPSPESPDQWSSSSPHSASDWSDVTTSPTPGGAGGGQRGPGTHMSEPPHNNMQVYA
In assay [6] the target is Pro-neuregulin-1, membrane-bound isoform (Homo sapiens) (UniProt Q02297). Description: small molecules binding neuregulin-1 protein – biochemical, small-molecule microarray, fluorescence 635/667, psychiatric disease protein project, primary screen (AID 1075).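 Note: score combines 667 nm spot fluorescence with signal to noise.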 The note with it: NRG1 binding, 635 nm fluorescence, higher = more signal.
Assay [7] relates to Neuregulin-1 EGF-like domain. Description: small molecules binding NRG1 EGF domain – biochemical, small-molecule microarray, 635 nm fluorescence, primary screen (AID 1081).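 Note: binding of the protein to compounds printed on small-molecule microarray slides.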 As to conditions: higher = more signal.
Assay [8] is described as follows: FRG1 expression reporter modulators in myotubes – cell-based, C2C12 myotubes, firefly/Renilla luciferase, luminescence, FRG1 inhibition for FSHD, primary screen (AID 1084). The note with it: FRG1 promoter luciferase, higher = more signal, called active from +8 up or from −8 down.
The nature of assay [9]: small molecules captured by biotinylated probe aFST – biochemical, small-molecule microarray, fluorescence 635/667, stem cell growth factor project, primary screen (AID 1086).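 Note: score merges 667 nm fluorescence with signal-to-noise of each printed compound spot.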 As to conditions: higher = more signal.
Assay [10] is described as follows: binders of probe aHhip on microarray, primary screen, stem cell growth factor project, biochemical, small-molecule microarray, fluorescence 635/667 (AID 1087).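 Note: score merges spot fluorescence at 667nm with spot signal to noise ratio.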 The note with it: higher = more signal.
Assay [11] relates to PRMT1 (protein arginine N-methyltransferase 1). Kind of assay: small molecules binding arginine methyltransferase PRMT1 – biochemical, small-molecule microarray, 635 nm fluorescence, primary screen (AID 1088).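 Note: binding of Prmt1 protein to compounds spotted on small-molecule microarray slides.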 The note with it: higher = more signal.
Assay [12] in a line: growth effects on S. cerevisiae YJM789 – YJM789 clinical isolate, OD600, 24 h, basal, primary screen (AID 1089).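 Note: growth of clinical yeast isolate S. cerevisiae YJM 789 seeded 1000 cells per well; test concentration not given here.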 The note with it: higher = more signal, called active from +8 up or from −8 down.
Assay [13] can be described thus: S. pombe growth modifiers, basal conditions – strain 972, OD600, 24 h, no modulator, primary screen (AID 1090).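 Note: basal condition with compound alone and no growth modifier present; test concentration not given here.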 The note with it: S. pombe 972 growth, higher = more signal, called active from +8 up or from −8 down.
Assay [14] in a line: budding yeast growth modifiers under rapamycin – strain BY4716, OD600, 96 h, primary screen (AID 1091). Note: test concentration not given here. The note with it: S. cerevisiae BY4716 + rapamycin, higher = more signal, called active from +8 up or from −8 down.
In assay [15] the target is Torsin-1A-interacting protein 2 (Homo sapiens) (UniProt Q8NFQ8). Kind of assay: small molecules binding lysate-expressed LULL1 – cell lysate, human LULL1 lysate, 635/667 nm fluorescence, primary screen (AID 1092).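 Note: probe is lysate of COS7 cells overexpressing human LULL1; score merges per-feature 667 nm fluorescence with signal-to-noise.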 The note with it: small-molecule microarray, hLULL1 lysate binding, 635 nm fluorescence; higher = more signal.
A short description of assay [16]: optical density change of DRC41 E. coli – strain DRC41, OD650, 24 h, E. coli filamentation project, primary screen (AID 1093).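 Note: MC1000 strain lacking acrAB efflux and sulA so SOS filamentation is blocked; test concentration not given here.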 As to conditions: E. coli DRC41 growth, higher = more signal, called active from +8 up or from −8 down.
Assay [17] is described as follows: probe aLefty2 binding to arrayed compounds – biochemical, biotinylated probe, 635/667 nm fluorescence, primary screen (AID 1094).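 Note: score merges spot fluorescence near 667 nm with spot signal-to-noise ratio.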 The note with it: small-molecule microarray, higher = more signal.
For assay [18], the system named is Noggin (protein binding on small-molecule microarray). Kind of assay: small molecules binding Noggin protein – biochemical, 635/667 nm fluorescence, primary screen (AID 1095).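 Note: score merges 667 nm feature fluorescence with signal to noise over triplicate slides.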 The note with it: 635 nm fluorescence, higher = more signal.
The target in assay [19] is Neurogenic locus notch homolog protein 3 (Homo sapiens) (UniProt Q9UM47). Kind of assay: small molecules binding NOTCH3 protein – biochemical, 635/667 nm fluorescence, primary screen (AID 1096). The note with it: small-molecule microarray, 635 nm fluorescence, higher = more signal.
Sequence of Neurogenic locus notch homolog protein 3 (Homo sapiens) (Q9UM47 whole entry, looked up): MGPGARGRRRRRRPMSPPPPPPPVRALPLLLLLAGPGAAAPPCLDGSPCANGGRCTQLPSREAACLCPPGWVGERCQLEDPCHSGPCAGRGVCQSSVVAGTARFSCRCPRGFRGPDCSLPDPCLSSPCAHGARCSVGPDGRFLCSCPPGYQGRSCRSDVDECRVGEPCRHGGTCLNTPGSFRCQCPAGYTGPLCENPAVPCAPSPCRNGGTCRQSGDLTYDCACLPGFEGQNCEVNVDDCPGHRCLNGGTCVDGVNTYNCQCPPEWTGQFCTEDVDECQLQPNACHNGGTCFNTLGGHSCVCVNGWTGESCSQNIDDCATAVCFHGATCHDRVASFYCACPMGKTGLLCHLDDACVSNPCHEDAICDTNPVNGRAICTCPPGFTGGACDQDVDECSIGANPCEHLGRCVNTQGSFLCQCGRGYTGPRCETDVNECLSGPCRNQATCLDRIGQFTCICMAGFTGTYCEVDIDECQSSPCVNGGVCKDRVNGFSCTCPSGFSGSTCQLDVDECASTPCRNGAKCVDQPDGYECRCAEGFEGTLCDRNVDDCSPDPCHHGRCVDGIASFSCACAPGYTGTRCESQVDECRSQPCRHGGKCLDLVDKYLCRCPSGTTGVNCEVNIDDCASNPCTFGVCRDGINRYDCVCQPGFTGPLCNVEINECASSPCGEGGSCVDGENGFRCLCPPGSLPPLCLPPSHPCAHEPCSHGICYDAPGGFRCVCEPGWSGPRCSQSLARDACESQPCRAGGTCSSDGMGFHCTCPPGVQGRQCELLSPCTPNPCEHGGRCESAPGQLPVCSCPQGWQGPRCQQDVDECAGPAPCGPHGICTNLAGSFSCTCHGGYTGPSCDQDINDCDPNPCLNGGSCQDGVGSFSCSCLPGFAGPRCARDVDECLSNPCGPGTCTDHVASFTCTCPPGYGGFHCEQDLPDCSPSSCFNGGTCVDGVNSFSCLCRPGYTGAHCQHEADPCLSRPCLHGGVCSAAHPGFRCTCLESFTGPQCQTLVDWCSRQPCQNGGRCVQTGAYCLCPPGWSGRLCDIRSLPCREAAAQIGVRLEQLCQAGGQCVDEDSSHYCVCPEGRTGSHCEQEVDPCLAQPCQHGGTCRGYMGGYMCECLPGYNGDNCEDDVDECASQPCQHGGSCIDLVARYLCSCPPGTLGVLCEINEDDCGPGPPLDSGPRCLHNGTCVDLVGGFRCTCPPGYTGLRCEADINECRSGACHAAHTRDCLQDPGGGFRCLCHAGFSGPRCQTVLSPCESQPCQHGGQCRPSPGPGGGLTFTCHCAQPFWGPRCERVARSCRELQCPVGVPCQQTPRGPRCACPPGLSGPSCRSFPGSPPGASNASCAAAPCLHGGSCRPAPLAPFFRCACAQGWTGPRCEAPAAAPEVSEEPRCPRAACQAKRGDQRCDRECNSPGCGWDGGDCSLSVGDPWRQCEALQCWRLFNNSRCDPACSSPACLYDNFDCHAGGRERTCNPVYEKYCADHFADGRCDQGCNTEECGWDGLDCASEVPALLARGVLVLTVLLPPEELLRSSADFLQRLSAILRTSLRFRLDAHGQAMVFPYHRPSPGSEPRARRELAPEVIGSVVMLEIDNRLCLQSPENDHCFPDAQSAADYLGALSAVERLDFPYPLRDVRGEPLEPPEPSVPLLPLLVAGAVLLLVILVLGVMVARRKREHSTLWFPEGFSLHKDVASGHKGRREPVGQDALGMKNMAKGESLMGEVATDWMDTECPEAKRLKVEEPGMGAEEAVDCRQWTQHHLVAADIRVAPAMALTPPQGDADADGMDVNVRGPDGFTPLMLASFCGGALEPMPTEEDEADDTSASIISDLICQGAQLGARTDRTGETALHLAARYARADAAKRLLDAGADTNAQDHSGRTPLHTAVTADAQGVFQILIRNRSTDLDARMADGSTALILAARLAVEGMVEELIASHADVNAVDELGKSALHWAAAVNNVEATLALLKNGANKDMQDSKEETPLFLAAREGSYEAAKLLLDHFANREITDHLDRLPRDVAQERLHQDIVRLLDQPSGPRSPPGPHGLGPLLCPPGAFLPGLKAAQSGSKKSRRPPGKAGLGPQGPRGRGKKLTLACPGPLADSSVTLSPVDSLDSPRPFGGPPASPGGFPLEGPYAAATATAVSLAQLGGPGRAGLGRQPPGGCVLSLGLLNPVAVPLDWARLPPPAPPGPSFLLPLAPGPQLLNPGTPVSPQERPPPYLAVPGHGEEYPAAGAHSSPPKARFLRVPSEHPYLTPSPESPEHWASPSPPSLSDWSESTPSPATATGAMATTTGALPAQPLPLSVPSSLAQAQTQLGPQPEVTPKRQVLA
A short description of assay [20]: probe aEGFR binding to arrayed compounds – biochemical, biotinylated probe, 635/667 nm fluorescence, primary screen (AID 1097).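 Note: probe is a biotinylated anti-EGFR antibody binding compounds printed on slides; score combines fluorescence near 667 nm and signal to noise of each spot.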 The note with it: small-molecule microarray, higher = more signal.

This passage reports composite z-score and z-score results from PubChem BioAssay.

Molecules are shown by their SMILES. Active and inactive are the calls of the source.

In the case of `O=C(CS)NCCCCCCNC(=O)[C@H]1C[C@H]2C(=O)NCC(=O)N2[C@H]1c1ccc(O)cc1`, the composite z-score in [1] is 0.249; in assay [2], -0.465; in [3] it was -0.137; in [4], 0.263; in assay [5], -0.355; in [6], 1.22. For the same compound, the composite z-score in [7] was 1.32; in [9] it was -0.346; in assay [10], 0.0201; in assay [11] it was 0.16; in [15] it was 1.46; in [17], -0.0903. The composite z-score is 0.384 in assay [18], 0.0288 in assay [19] and -0.136 in assay [20]. Also, the z-score in assay [8] is -0.348 (inactive); in [12] it was -0.408 (inactive); in [13], 0.0177 (inactive); in [14], 0.505 (inactive); in [16], -0.449 (inactive).

Take `CC(=O)NCCCC[C@@H]1NC(=O)[C@H]2C[C@@H](C(=O)NCCCCCC[N+](C)(C)C)[C@@H](c3cccc(OCCO)c3)N2C1=O`: the composite z-score is -0.374 in [1]; 0.645 in assay [2]; -0.0894 in [3]; 0.245 in assay [4]; 0.117 in [5]; 1.5 in assay [6]. Besides, the composite z-score in [7] was 1.42; in assay [9], -0.0568; in assay [10] it was -0.201; in assay [11], 1.53; in [15], 2.98; in assay [17] it was -0.16. In addition, the composite z-score was 1.19 in [18], 0.97 in assay [19] and -0.0967 in assay [20]. Further, the z-score is 5.18 (inactive) in assay [8]; -0.752 (inactive) in assay [12]; 0.0936 (inactive) in assay [13]; -0.425 (inactive) in assay [14]; 1.23 (inactive) in assay [16].

For `CC(C)C(=C=CC[C@@H](O)c1ccccc1OCCO)C[C@@H](O)c1ccccn1`, the composite z-score in assay [1] was -0.438; in assay [2], -0.0682; in assay [3], -0.153; in assay [4] it was 0.477; in [5] it was 0.0623; in assay [6] it was 0.0795. Moreover, the composite z-score in assay [7] was 1.19; in assay [9], 0.272; in assay [10], 0.176; in assay [11], 0.439; in [15], 2.67; in assay [17] it was -0.126. Besides, the composite z-score was 0.538 in [18], 0.878 in assay [19] and -0.099 in assay [20]. Also, the z-score in assay [8] was -0.306 (inactive); in assay [12] it was 2.46 (inactive); in [13], -0.18 (inactive); in assay [14] it was -1.1 (inactive); in [16], -0.0287 (inactive).

`Cc1ccc([C@H]2[C@H](C(=O)O)[C@H](Sc3ccccc3)[C@@H](C(C)C)N2S(=O)(=O)c2ccc(C)cc2)cc1`: the composite z-score in assay [1] was -0.182; in assay [2], -0.126; in [3] it was 0.167; in assay [4] it was 0.307; in assay [5], 1.49; in assay [6] it was 1.78. In addition, the composite z-score in assay [7] was 0.945; in assay [9] it was 1.31; in assay [10], -0.226; in assay [11] it was 1.03; in assay [15], 3.03; in assay [17], 0.179. Moreover, the composite z-score in assay [18] was 0.0176; in assay [19], 1.13; in assay [20], -0.0679. Moreover, the z-score in assay [8] was -2.58 (inactive); in assay [12] it was -0.611 (inactive); in assay [13] it was -0.0319 (inactive); in assay [14], -0.993 (inactive); in [16], -1.69 (inactive).

`COc1ccc(C#Cc2ccc3c(c2)[C@]2(C(=O)N3)[C@H](C(=O)NC[C@H](O)c3ccccc3)[C@H]3C(=O)O[C@H](c4ccccc4)[C@H](c4ccccc4)N3[C@@H]2c2ccc(OCCO)cc2)cc1`: the composite z-score was -0.547 in assay [1]; 0.637 in [2]; -0.0005 in assay [3]; 0.6 in assay [4]; 0.975 in assay [5]; 1.07 in [6]. Also, the composite z-score in assay [7] was 1.19; in [9] it was 0.0324; in [10], -0.32; in assay [11], 1.49; in assay [15] it was 2.96; in [17], -0.22. Besides, the composite z-score in assay [18] was 1.52; in assay [19], 1.09; in assay [20], -0.0746. For the same compound, the z-score in assay [8] is 0.943 (inactive); in assay [12], 2.85 (inactive); in [13] it was 1.64 (inactive); in assay [14] it was 4.35 (inactive); in [16] it was -0.508 (inactive).
